{"source": "PubChem BioAssay AID449739", "about": "(Vanderbilt High Throughput Screening Facility, 2010)", "note": "Hit rate of the full screen: of about 100,000 compounds, about 4,200 (4.2%) were called active. The sample holds actives, similar compounds and a random draw of the others, so the mix is not that of the screen. A number with no mark means an inactive call.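 The calls were made as follows: active = single-dose well whose peak fluorescence ratio is a statistical outlier from its plate by either plate-standardised score or position-corrected B-score; inactive = the rest.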"}
{"target": "Voltage-dependent T-type calcium channel subunit alpha-1H (Homo sapiens) (UniProt O95180)", "sequence (O95180 whole entry, looked up)": "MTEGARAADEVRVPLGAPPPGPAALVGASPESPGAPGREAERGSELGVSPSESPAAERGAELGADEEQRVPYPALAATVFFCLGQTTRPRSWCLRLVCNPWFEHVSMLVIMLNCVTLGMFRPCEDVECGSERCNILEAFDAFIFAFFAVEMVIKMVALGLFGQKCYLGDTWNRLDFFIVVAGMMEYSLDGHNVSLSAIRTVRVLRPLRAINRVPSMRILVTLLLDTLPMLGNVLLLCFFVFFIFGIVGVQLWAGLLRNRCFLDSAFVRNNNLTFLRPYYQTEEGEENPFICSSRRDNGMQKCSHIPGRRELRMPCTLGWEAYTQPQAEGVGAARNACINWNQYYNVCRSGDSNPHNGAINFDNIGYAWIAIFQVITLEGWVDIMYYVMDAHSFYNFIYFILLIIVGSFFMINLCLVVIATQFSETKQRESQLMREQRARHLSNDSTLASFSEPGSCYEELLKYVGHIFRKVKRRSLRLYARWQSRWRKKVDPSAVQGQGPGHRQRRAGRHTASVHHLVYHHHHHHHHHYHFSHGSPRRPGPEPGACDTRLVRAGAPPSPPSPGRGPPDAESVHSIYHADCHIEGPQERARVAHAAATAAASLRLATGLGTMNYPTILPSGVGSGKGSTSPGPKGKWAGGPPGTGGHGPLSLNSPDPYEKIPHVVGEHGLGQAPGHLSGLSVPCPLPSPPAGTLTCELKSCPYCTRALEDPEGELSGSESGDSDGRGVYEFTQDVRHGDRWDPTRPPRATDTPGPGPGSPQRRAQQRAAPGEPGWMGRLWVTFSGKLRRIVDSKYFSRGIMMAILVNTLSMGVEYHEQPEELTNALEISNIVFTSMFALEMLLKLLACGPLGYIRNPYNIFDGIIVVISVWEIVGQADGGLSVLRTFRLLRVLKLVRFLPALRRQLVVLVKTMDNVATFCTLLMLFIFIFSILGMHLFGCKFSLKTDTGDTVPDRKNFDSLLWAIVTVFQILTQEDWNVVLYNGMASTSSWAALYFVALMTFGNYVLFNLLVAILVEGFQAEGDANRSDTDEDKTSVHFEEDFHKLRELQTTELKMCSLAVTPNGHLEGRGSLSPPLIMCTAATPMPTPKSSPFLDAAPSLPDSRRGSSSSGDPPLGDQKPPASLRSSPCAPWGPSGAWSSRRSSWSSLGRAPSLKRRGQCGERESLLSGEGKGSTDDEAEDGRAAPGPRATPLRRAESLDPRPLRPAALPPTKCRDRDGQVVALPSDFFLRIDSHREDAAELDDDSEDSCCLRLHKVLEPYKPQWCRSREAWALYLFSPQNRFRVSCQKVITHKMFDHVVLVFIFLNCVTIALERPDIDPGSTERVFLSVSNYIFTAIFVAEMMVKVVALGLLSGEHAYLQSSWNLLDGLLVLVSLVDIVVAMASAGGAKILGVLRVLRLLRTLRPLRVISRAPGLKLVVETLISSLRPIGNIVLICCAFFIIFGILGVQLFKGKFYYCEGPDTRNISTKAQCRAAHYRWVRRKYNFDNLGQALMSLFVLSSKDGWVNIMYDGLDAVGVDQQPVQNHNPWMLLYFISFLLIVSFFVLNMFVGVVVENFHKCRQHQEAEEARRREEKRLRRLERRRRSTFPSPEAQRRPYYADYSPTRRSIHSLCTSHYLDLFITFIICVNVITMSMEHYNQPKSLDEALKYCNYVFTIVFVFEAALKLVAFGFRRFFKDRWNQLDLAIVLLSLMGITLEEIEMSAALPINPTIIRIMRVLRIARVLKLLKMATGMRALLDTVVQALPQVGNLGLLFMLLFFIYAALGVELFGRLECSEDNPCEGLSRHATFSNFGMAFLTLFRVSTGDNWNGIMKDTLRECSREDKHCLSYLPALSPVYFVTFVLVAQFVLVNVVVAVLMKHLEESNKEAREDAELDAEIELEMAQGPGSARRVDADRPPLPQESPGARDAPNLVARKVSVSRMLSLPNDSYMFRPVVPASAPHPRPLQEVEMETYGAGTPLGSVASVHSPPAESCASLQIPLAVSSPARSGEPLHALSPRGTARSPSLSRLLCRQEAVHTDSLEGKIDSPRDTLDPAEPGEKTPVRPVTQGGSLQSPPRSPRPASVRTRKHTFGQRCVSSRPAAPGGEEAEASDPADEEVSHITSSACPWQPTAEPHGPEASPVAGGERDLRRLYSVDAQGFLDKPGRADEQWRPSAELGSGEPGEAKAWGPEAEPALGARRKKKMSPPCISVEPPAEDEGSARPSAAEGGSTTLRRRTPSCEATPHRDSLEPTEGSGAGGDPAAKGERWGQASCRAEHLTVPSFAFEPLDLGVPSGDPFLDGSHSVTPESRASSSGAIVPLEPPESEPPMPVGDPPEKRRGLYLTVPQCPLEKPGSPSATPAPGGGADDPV", "assay": "Cav3.2 calcium influx blockers – cell-based, Fluo-4 calcium fluorescence, FDSS, MLSMR library, primary screen (AID 449739)", "settings": "Cav3.2-expressing cells, at 10 µM, stronger effect = lower value"}
{"molecule": "COc1ccccc1NC(=O)CSc1nnc(-c2ccoc2C)n1CCc1ccccc1", "B-score": -2.79}
{"molecule": "CC(=O)c1ccc2c(ccc3ccccc32)c1", "B-score": -0.705}
{"molecule": "COc1ccc(NC(=O)c2c(SC)nsc2SC)cc1", "B-score": 0.226}
{"molecule": "Cc1ccc(-c2csc(NCCc3nc4cc(Cl)c(Cl)cc4n3CCOCCO)n2)cc1", "B-score": -0.914}
{"molecule": "CCCSc1nc2c(c(=O)[nH]c(=O)n2C)n1CCc1ccccc1", "B-score": -0.0804}
{"molecule": "CC(C)CC(CO)N1CCN(C(=O)c2ccc(Cl)cc2Cl)CCC1=O", "note": "(stereo not given)", "B-score": 0.363}
{"molecule": "CC1=C(C)C(=O)OC(C(C)C2CCC3C4CC=C5CC(OC6OC(COC7OC(CO)C(O)C(O)C7O)C(O)C(O)C6O)CC(O)C5(C)C4CCC23C)C1", "note": "(stereo not given)", "B-score": -0.348}
{"molecule": "COc1ccc(OC)c(/C=N/NC(=O)CSc2nnc(C)n2-c2ccccc2)c1", "B-score": 2}
{"molecule": "CCOc1ccc(Nc2nc(Cc3nnc(SCC(=O)NC4CCCC4)n3C)cs2)cc1", "B-score": -0.148}
{"molecule": "COc1ccc(NC(=O)CSc2nc(NS(=O)(=O)c3ccc(C)cc3)cc(=O)[nH]2)cc1", "B-score": "-6.39 (active)"}
{"molecule": "NC(N)=NCCCc1cn(CC(=O)N2CCNCC2)nn1", "B-score": 0.0996}
{"molecule": "O=C(Nc1ccc(N2CCN(C(=O)c3ccccc3)CC2)c(Cl)c1)c1cccnc1", "B-score": 1.44}
{"molecule": "CC(C)C(=O)Nc1cccc(NC(=S)NC(=O)C(c2ccccc2)c2ccccc2)c1", "B-score": "-5.49 (active)"}
{"molecule": "NC1=NC[C@@H](Cc2ccc(O)cc2)N1CC1CCCCC1", "B-score": 0.0175}
{"molecule": "COc1ccc(N2CCN(C(=O)CCc3nc(-c4ccc(C)cc4)no3)CC2)cc1", "B-score": "-3.49 (active)"}
{"molecule": "COc1cc(NS(=O)(=O)c2ccc(N=Cc3c(C)[nH]n(-c4ccccc4)c3=O)cc2)nc(OC)n1", "B-score": 1.56}
{"molecule": "CCCCn1c(CCCNC(=O)CC)nc2ccccc21", "B-score": 1.14}
{"molecule": "CCCCCCCCCCCCN1[C@@H](CC(C)=O)c2cc(F)cc(F)c2S1(=O)=O", "B-score": -0.475}
{"molecule": "C#CCOCCOCCOCCNc1nc(N2CCN(C(=O)C([C@@H](C)CC)n3cc(C(N)COC(=O)C(F)(F)F)nn3)CC2)nc(N2CCN(C(=O)[C@H](Cc3ccc(O)cc3)n3cc(C(N)[C@H](C)CC)nn3)CC2)n1", "note": "(stereo not given in full)", "B-score": 0.00651}
{"molecule": "CCn1c(SCC(=O)Nc2nc3ccc(OC)cc3s2)nnc1-c1ccoc1C", "B-score": -3.69}
{"molecule": "C=CCCN(Cc1ccccc1)S(=O)(=O)c1ccccc1Br", "B-score": 0.0805}
{"molecule": "O=C(CCCC(=O)N(CC(=O)NC1CCCC1)Cc1ccccc1Cl)Nc1ccccn1", "B-score": -1.66}
{"molecule": "CCOC(=O)c1ccc(NC(=O)c2c(N)n(C)c(=O)[nH]c2=O)cc1", "B-score": -2}
{"molecule": "Cc1ccccc1OCC(=O)NCC(=O)OCC(=O)c1ccc2ccccc2c1", "B-score": -0.0134}
{"molecule": "CCCCNC(=O)c1onc(CSc2cccc(OC)c2)c1C(=O)O", "B-score": -0.115}
{"molecule": "COc1cc(NC(=O)c2cncc(-c3ccc(C#N)cc3)c2)cc(C(=O)Nc2cccc(C(F)(F)F)c2)c1", "B-score": 0.721}
{"molecule": "CCCC(=O)N1CCc2[nH]c3ccccc3c2C1", "B-score": 1.88}
{"molecule": "Cc1cccc(N(C(=O)Cc2cccs2)C(C(=O)NC2CCCC2)c2ccsc2)c1", "note": "(stereo not given)", "B-score": -1.16}
{"molecule": "Cc1nn(C)c(Oc2ccc(Cl)cc2)c1C=O", "B-score": -0.0899}
{"molecule": "CCOC(=O)/C=C/CN(C(=O)OC(C)(C)C)S(=O)(=O)N1CC=CC1", "B-score": 0.152}
{"molecule": "Cc1cccc(NC(=O)C(C)N2C(=O)C3C4CC(C(Br)C4Br)C3C2=O)c1", "note": "(stereo not given)", "B-score": "-4.83 (active)"}
{"molecule": "NC(=O)CC(NC(=O)Cc1cccc2ccccc12)c1ccc(NCc2cc(F)ccc2F)c([N+](=O)[O-])c1", "note": "(stereo not given)", "B-score": -0.287}
{"molecule": "COc1cccc(CNc2nc3nc4c(c(=O)n3[nH]2)CCC4)c1", "B-score": -0.11}
{"molecule": "CC1=C(N2CCN(c3ncccn3)CC2)CCC1=O", "B-score": 0.282}
{"molecule": "Cc1nn(-c2ccccn2)c2c1C(c1ccncc1)C1=C(CC(C)(C)CC1=O)N2", "note": "(stereo not given)", "B-score": 0.727}
{"molecule": "Cc1nc2c(C(=O)NCc3ccc4c(c3)OCO4)c[nH]n2c(=O)c1Cc1ccccc1F", "B-score": "-5.22 (active)"}
{"molecule": "CNC(=O)CSc1nnc(CCc2ccccc2)n1-c1ccccc1", "B-score": -0.00574}
{"molecule": "Nc1ccccc1SCc1cc([N+](=O)[O-])cc2c1OCOC2", "B-score": "-4.25 (active)"}
{"molecule": "Cc1onc(-c2c(Cl)cccc2Cl)c1C(=O)c1c[nH]c(C(=O)NC2CC2)c1", "B-score": 0.359}
{"molecule": "CC(C)C(=O)N1CCC2(CC1)Oc1ccc(F)cc1C(=O)C21CC(c2ccccc2)=NO1", "note": "(stereo not given)", "B-score": -0.517}
{"molecule": "C=CCC1(C(=O)N(C)Cc2ccccc2)CCN(C(=O)OC(C)(C)C)CC1", "B-score": -0.119}
{"molecule": "C#CCOCCOCCOCCNc1nc(N2CCN(C(=O)[C@H](Cc3ccc(O)cc3)n3cc(C(N)CC(C)C)nn3)CC2)nc(N2CCN(C(=O)[C@H](CCC(=O)O)n3cc(C(N)[C@H](C)CC)nn3)CC2)n1", "note": "(stereo not given in full)", "B-score": -0.0524}
{"molecule": "N=c1n(Cc2ccc(Cl)cc2)c2ccccc2n1CC(O)c1ccco1", "note": "(stereo not given)", "B-score": "-3.51 (active)"}
{"molecule": "Cc1ccc(C(C(=O)NC2CCCC2)N(Cc2ccco2)C(=O)CCC(=O)Nc2ccccn2)cc1", "note": "(stereo not given)", "B-score": 0.124}
{"molecule": "N#Cc1c(NC(=O)CSc2nc3ccccc3c(=O)n2Cc2ccco2)sc2c1CCCC2", "B-score": "-5.99 (active)"}
{"molecule": "CC(C)(C)NC(=O)C(c1ccco1)N(Cc1ccc2c(c1)OCO2)C(=O)Cn1nnc2ccccc21", "note": "(stereo not given)", "B-score": -1.57}
{"molecule": "Cc1ccc(C(=O)N/N=C/c2sc(=O)n(Cc3cccc(C(=O)O)c3)c2Cl)cc1", "B-score": 2.4}
{"molecule": "COc1ccc(NC(=O)Cn2c(-c3ccc(OC)cc3)cn(-c3ccc(C)cc3)c2=O)cc1", "B-score": "-4.33 (active)"}
{"molecule": "CCN(CC)CCC(c1cc(OC)c(OC)c(OC)c1)c1c(OC)cc(OC)c2c(-c3ccccc3)cc(=O)oc12", "note": "(stereo not given)", "B-score": -1.5}
{"molecule": "Cc1cc(/C=C2/SC(=O)N(CC(=O)OC(C)C)C2=O)c(C)n1C", "B-score": 0.168}
{"molecule": "CC(C)C(OC(=O)c1cccs1)C(=O)NC1CCCCC1", "note": "(stereo not given)", "B-score": -0.509}
{"molecule": "NS(=O)(=O)c1ccc(Nc2nc(-c3ccccc3)cs2)cc1", "B-score": 0.0269}
{"molecule": "O=C(NC1CCCCC1)N1CCc2[nH]c3ccccc3c2C1", "B-score": -0.408}
{"molecule": "C#CCOCCOCCOCCNc1nc(N2CCN(C(=O)[C@H](CCC(=O)O)n3cc(C(N)CO)nn3)CC2)nc(N2CCN(C(=O)[C@H](Cc3ccc(O)cc3)n3cc(C(N)[C@H](C)CC)nn3)CC2)n1", "note": "(stereo not given in full)", "B-score": -0.353}
{"molecule": "C=C(Br)Cn1c(CCCC)nc2ccccc21", "B-score": "-3.88 (active)"}
{"molecule": "CC(C)=CC(=O)Nc1nnc(-c2ccc(F)cc2)s1", "B-score": 0.294}
{"molecule": "CCN(CC)S(=O)(=O)c1cc([N+](=O)[O-])ccc1NNC(=O)Nc1ccccc1", "B-score": "-4.53 (active)"}
{"molecule": "COc1ccc(Nc2nc(Cl)nc(NCc3ccco3)n2)cc1", "B-score": -0.534}
{"molecule": "O=C(CN1CCN(S(=O)(=O)c2ccc3ccccc3c2)CC1)NC(=O)NC1CCCCC1", "B-score": "-8.92 (active)"}
{"molecule": "O=C(Cn1nnc(-c2ccc(CN3CCOCC3)cc2)n1)NC1CCCCC1", "B-score": -0.444}
{"molecule": "CC(Sc1nc2c([nH]c3ccccc32)c(=O)n1C)c1ccccc1", "note": "(stereo not given)", "B-score": 0.215}
{"molecule": "CCO[C@@H]1OC(C(=O)NCc2nc3ccccc3[nH]2)=C[C@H](C2CCCCC2)[C@H]1CCCO", "B-score": -0.192}
{"molecule": "Cc1ccc2c(c1)-c1c(ssc1=S)C(C)(C)N2C(=O)CN1C(=O)c2ccccc2C1=O", "B-score": -1.31}
{"molecule": "CCOC(=O)C[C@H]1c2ccc(C(F)(F)F)cc2S(=O)(=O)N1c1ccccc1", "B-score": -2.6}
{"molecule": "CCCCOC(=O)c1ccc(N2C(=O)CC(N3CCN(C/C=C/c4ccccc4)CC3)C2=O)cc1", "note": "(stereo not given)", "B-score": "-6.05 (active)"}
{"molecule": "COc1ccc(OC)c(C(=O)c2coc3ccc(OC)cc23)c1", "B-score": "-3.61 (active)"}
{"molecule": "COc1ccc(C(=O)Nc2nc(-c3ccc(OC)cc3)c(-c3ccc([N+](=O)[O-])cc3)s2)cc1", "B-score": -2.13}
{"molecule": "O=C(c1cc2sccc2n1Cc1ccc(F)cc1)N1CCc2ccccc21", "B-score": -3.42}
{"molecule": "O=C(CC(Cc1ccccc1)C(=O)O)NCCc1ccc2c(c1)OCO2", "note": "(stereo not given)", "B-score": -0.225}
{"molecule": "O=S(=O)(NCc1cccnc1)c1ccc(Cl)nc1", "B-score": 0.0815}
{"molecule": "O=C(Nc1ccc2c(c1)OCCO2)c1ccc(Cl)c(S(=O)(=O)N2CCCCC2)c1", "B-score": -1.46}
{"molecule": "O=c1cc(-c2ccccc2)[nH]c2cc(F)ccc12", "B-score": -1.92}
{"molecule": "CNC(=S)N1N=C(c2ccccc2)CC1c1ccc(Br)cc1", "note": "(stereo not given)", "B-score": "-7.33 (active)"}
{"molecule": "Cc1[nH]n(-c2cccc(Cl)c2)c(=O)c1/C=N/n1c(C)nc2ccccc2c1=O", "B-score": "-5.96 (active)"}
{"molecule": "CCCn1c(SCC(=O)Nc2cccc(C(=O)OCC)c2)nnc1-c1ccoc1C", "B-score": "-5.22 (active)"}
{"molecule": "CCOc1cc(/C=C2/N=C(c3ccc(C(C)(C)C)cc3)OC2=O)cc(Cl)c1OS(C)(=O)=O", "B-score": -1.04}
{"molecule": "Cc1cc(C(=O)CSc2nc(N)cc(=O)[nH]2)c(C)n1CCc1ccc(Cl)cc1", "B-score": 0.737}
{"molecule": "Cc1ccccc1C(=O)N1CCC(C(=O)Nc2ccc(S(=O)(=O)N(C)C(C)C)cc2)CC1", "B-score": 0.159}
{"molecule": "CCCc1[nH]nc2c1C(c1ccc(OC)c(Cn3nc(C)c(Br)c3C)c1)C(C#N)=C(N)O2", "note": "(stereo not given)", "B-score": -0.964}
{"molecule": "Cc1cccc(N2CCN(C(c3ccc(N(C)C)cc3)c3nnnn3C(C)(C)C)CC2)c1C", "note": "(stereo not given)", "B-score": -3.44}
{"molecule": "C/C(=N/NC(=O)c1ccc(NC(=O)c2ccc(F)cc2)cc1)c1ccccc1", "B-score": 0.425}
{"molecule": "Cc1ccc(SCCN2C(=O)NC(C)(C)C2=O)cc1", "B-score": 0.269}
{"molecule": "COC(=O)Cc1nc2ccccc2[nH]1", "B-score": 0.0867}
{"molecule": "O=C(Cc1ccc(S(=O)(=O)N2CCCC2)s1)NC1CCCCCC1", "B-score": 0.271}
{"molecule": "CC(=O)n1cc([C@@H]2C=C(C(=O)N3CCN(Cc4ccc5c(c4)OCO5)CC3)O[C@H](OCc3ccc(CO)cc3)C2)c2ccccc21", "B-score": -1.49}
{"molecule": "CC(=O)C1=C(C)NC(C)=C(C(C)=O)C1c1cn(-c2ccccc2)nc1-c1cccs1", "B-score": "-3.89 (active)"}
{"molecule": "CC(C)(C)NC(=O)NC(=O)COC(=O)CCC1CCCCC1", "B-score": -0.871}
{"molecule": "Cc1cnc(NC(=O)CSc2c(Cl)cccc2Cl)s1", "B-score": -0.466}
{"molecule": "COc1ccc(C(=O)Nc2ncc3c(n2)-c2ccccc2CC3)cc1", "B-score": 0.00103}
{"molecule": "COc1ccccc1N(C(=O)Cn1nnc2ccccc21)C(C(=O)NCc1ccco1)c1ccc(C)o1", "note": "(stereo not given)", "B-score": "-6.1 (active)"}
